KB-3-1 tox: KB-3-1 parental cell cytotoxicity; KB-3-1 viability, CellTiter-Glo ATP luminescence, 72 h; Potency, µM (doses to about 46.1 µM), most hits filed as cytotoxic; 400,000 compounds, 1.4% hits; also: % is scaled to controls: 0 for no effect and ±100 for the full control effect; nearly all actives have a fitted effect of over 60% in size
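72 h, 37 °C compound treatment of KB-3-1 parental cells; CellTiter-Glo added, 10 min, luminescence read. Data corrected against DMSO-only plates and normalized before curve fitting.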
HT1080-NT tox: kills 2HG-producing HT-1080-NT fibrosarcoma cells | 360,000 compounds, 1.6% hits | HT-1080-NT fibrosarcoma viability, CellTiter-Glo ATP luminescence, 48 h | Potency, µM (highest dose often 46.1 µM), without a hit: at the highest dose activity, negative = less viability, hits mostly cytotoxic;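 also: NT is the 2HG producing partner of a matched IDH1 knockdown line; 0% = DMSO-treated cells and -100% = media-only wells without cells; nearly all actives have a fitted effect of over 55% in size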
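Viability by CellTiter-Glo luminescence after 48 h compound exposure at 37C of HT-1080-NT cells (750/well, RPMI, 5% FBS). % activity scaled between DMSO wells and medium-only wells, then curve-fitted and categorized by curve class.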
TGFb inhibitor: inhibitors of TGF-b signaling | HepG2 CAGA-GFP TGF-b/SMAD3 reporter, GFP fluorescence, 18 h; TGF-beta stimulated, 500 pg/mL final | 410,000 compounds, 1.2% hits | Potency, µM (doses to about 46.1 µM), for the others: at the highest dose activity, negative = inhibition, most hits filed as inhibitors; also: % is scaled to controls: 0 for no effect and ±100 for the full control effect; nearly all actives have a fitted effect of over 65% in size
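HEPG2 CAGA-GFP reporter cells (1000/well, DMEM with 1% FBS) received compounds, then recombinant TGF-beta at 500 pg/mL final for 18 hours at 37 degrees C. Per-cell GFP summed per well was normalised to unstimulated and stimulated DMSO controls before curve fitting.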
HT1080 IDH1KD tx: toxicity to HT-1080 IDH1 knockdown cells (counter line). 360,000 compounds, 2% hits. HT-1080 IDH1 knockdown viability, ATP luminescence, 48 h. Potency, µM (series often up to 46.1 µM), for inactives: at the top dose activity, negative = toxicity, actives largely listed as cytotoxic;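 also: 0% = DMSO wells and -100% = cell-free medium wells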
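In this qHTS, HT-1080 cells depleted of IDH1 are exposed for 48 h at 37 °C to compound titrations. Toxicity is scored from CellTiter-Glo luminescence, with DMSO as full viability and medium alone as none.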
HepG2 tox: HepG2 cytotoxicity, counter-screen for TGF-b inhibitors | 410,000 compounds, 0.76% hits | HepG2 CAGA-GFP viability, ATP luminescence, 18 h | Potency, µM (top dose mostly 46.1 µM), without a hit: top-dose activity change, negative = cytotoxicity, usual class: cytotoxic
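CellTiter-Glo luminescence gave cytotoxicity after 18 hours at 37 degrees C. The cells were HepG2 CAGA-GFP in 1% FBS DMEM, stimulated with 500 pg/mL TGF-beta after compound addition. %Activity was normalised to no-cell wells (complete cell-killing) and DMSO (no toxicity), and curves were fitted and classified.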
KB-V1 cytotox: kills drug-selected multidrug resistant KB-V1 cells | 400,000 compounds, 3.4% hits | AID 1347076 | KB-V1 MDR cells viability, CellTiter-Glo, 72 h | Potency, µM (series often up to 46.1 µM), hits mostly cytotoxic; also: % is scaled to controls: 0 for no effect and ±100 for the full control effect; nearly all actives have a fitted effect of over 60% in size
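Readout: CellTiter-Glo luminescence, 10 min after addition. Cells: KB-V1 MDR subline, 72 h at 37 degrees C with compound. Analysis: corrected, normalized data fitted to concentration-effect curves.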
An asterisk follows results filed as active; i = inactive; ? = inconclusive; / = not tested or not shown. Rows were chosen to be rich in hits. Some 6.6% of all compounds tested hit in one or more screens of this group. Calls follow the shape of the dose curve; as a rule, active = well fitted curve in the direction sought with a large enough effect; inconclusive = small, poorly fitted or top-dose-only effect, or another doubt; inactive = no such curve, though single readings can be large; an effect the other way counts as inactive or inconclusive. Potency is read from the fitted curve at half-maximal effect.

SMILES	KB-3-1 tox	HT1080-NT tox	TGFb inhibitor	HT1080 IDH1KD tx	HepG2 tox	KB-V1 cytotox
Nc1ccc2c(c1)N1CCN=C1S2	i	-2%	4%	-9%	-6%	i
CC(=O)c1c(C)nc2ccccc2c1N	i	-1%	-3%	1%	0%	i
Cc1ccc(S(=O)(=O)C=CS(=O)(=O)c2ccc(C)cc2)cc1	?	?	?	?	-112%	i
Cc1cccc2cc(CN(Cc3ccco3)C(=O)NC3CCCCC3)c(=O)[nH]c12	i	-4%	?	-2%	1%	3.7µM*
COc1cc(CCC(=O)Nc2ccc(Cl)c(C(F)(F)F)c2)cc(OC)c1OC	i	5%	?	2%	-31%	16µM*
Cc1cc(C)cc(NC(=O)c2ccc(S(=O)(=O)NCc3cccnc3)cc2)c1	i	-16%	-13%	-8%	-16%	i
COc1ccc(/C=C/C(=O)NCc2c(C)nn(C)c2C)cc1COc1ccc(Br)cc1	i	-19%	-19%	?	-54%	i
COc1ccc(C(=O)c2oc3ccccc3c2NC(C)=O)cc1	?	-7%	23%	-23%	-50%	?
O=C1/C(=C/c2ccc(N3CCOCC3)o2)SC(=Nc2ccccc2)N1CCc1c[nH]c2ccccc12	?	7.3µM*	-1%	4.1µM*	13µM*	?
CCOC(=O)CC(=O)CSc1nc2ccccc2c(=O)n1-c1ccc(C(=O)N2CCOCC2)cc1	?	6%	-7%	-12%	-13%	?
COc1ccc(CCN(Cc2ccccn2)C(=S)Nc2ccc(C)cc2)cc1OC	?	-5%	-24%	-12%	-32%	23µM*
OCC1(Cc2ccccc2)CCCN(Cc2ccc3c(c2)OCCO3)C1 (centres undefined)	i	-8%	-1%	-3%	0%	i
CCc1ccccc1NC(=O)Nc1cc(C(=O)NCc2cccc(F)c2)ccc1N1CCCC1	i	/	-24%	/	-16%	i
CCOc1ccc(NC(=O)c2oc3ccccc3c2NC(=O)Cc2cccs2)cc1	i	/	-14%	/	-29%	i
Cc1ccccc1-c1ocnc1C(=O)Nc1ccccc1NC(=O)c1ccccn1	i	3.7µM*	11µM*	?	-77%	?
c1ccc(-c2nnc(-c3ccccn3)nn2)nc1	i	-9%	-10%	-13%	-46%	i
Cc1nc(-n2[nH]c3c(c2=O)CCCC3)[nH]c(=O)c1Cc1ccccc1	?	?	-21%	?	-13%	2.6µM*
CCc1ccc(-n2nnc(-c3nc(-c4ccc(C)cc4)no3)c2N)cc1	/	/	3%	/	-23%	/
CCOCCCn1c(=O)c(NC(=O)c2ccc(OCC)cc2)c2n(c1=S)CCCCC2	i	2%	-5%	0%	1%	8.2µM*
C[N+]1(CC(=O)c2ccc(-c3ccccc3)cc2)CCOCC1	i	/	11%	/	23%	i
COc1cc(Cl)c(C)cc1NC(=O)CSCc1nc(-c2ccc(OC)c(OC)c2)no1	/	/	-1%	/	-22%	/
COc1ccccc1CNS(=O)(=O)c1ccc(F)c(C(=O)Nc2cc(Cl)ccc2OC)c1	/	/	?	/	-7%	/
O=C1/C(=C/c2ccccc2)NC(=S)N1C(c1ccccc1)c1ccccc1	?	?	-1%	9.2µM*	-58%	?
Oc1ccc2ccccc2c1/C=C/c1ccc2c(Br)cc(Br)c(O)c2n1	?	?	?	29µM*	-83%	4.1µM*
CCCCNc1ccc(C(F)(F)F)cc1S(=O)(=O)NCCc1ccc(F)cc1	i	?	?	?	5µM*	i
SMILES	KB-3-1 tox	HT1080-NT tox	TGFb inhibitor	HT1080 IDH1KD tx	HepG2 tox	KB-V1 cytotox
CC(C)c1ccc(/C=N/NC(=O)c2ccccc2Cl)cc1	15µM*	7.3µM*	-13%	6.5µM*	25%	4.6µM*
CC(C)[C@H](NC(=O)c1ccccc1F)C(=O)OCCN1C(=O)c2ccccc2C1=O	i	9%	-1%	0%	5%	15µM*
CCCN1CNc2c(c(=O)[nH]c(=S)n2CCc2cc(C)ccc2C)C1	/	4%	/	14%	/	/
Cc1cccc(N2C(=O)CC(Sc3nc(C)c4c(n3)CCCC4)C2=O)c1 (centres undefined)	i	7.1µM*	1%	10µM*	1%	16µM*
NC(=S)NN=C1c2ccccc2-c2ccccc21	i	-8%	6.3µM*	-7%	-111%	i
CC(O)CNc1nc2c(c(=O)n(C)c(=O)n2C)n1Cc1cccc(Br)c1 (centres undefined)	?	0%	-28%	-1%	-41%	15µM*
O=C1C(=C(c2ccccc2)N2CCOCC2)Cc2ccccc21	7.3µM*	15µM*	3.2µM*	4.6µM*	8.9µM*	?
CCC(C)(C)NC(=O)C(c1ccccc1F)N(Cc1ccco1)C(=O)c1csnn1 (centres undefined)	i	-21%	17%	-1%	-4%	18µM*
CC[C@H](C)[C@@H]1NC(=O)[C@@H](CC(C)C)NC(=O)[C@H](C(C)C)NC(=O)[C@H]2CSSC[C@H](NC1=O)C(=O)N2	1.2µM*	0.46µM*	1.3µM*	0.52µM*	1.1µM*	i
COc1cc(Nc2ncc3c(n2)CCN(Cc2cc(Br)cs2)C3)cc(OC)c1	i	/	?	/	-30%	i
CC(C)CNc1nc2c(c(=O)n(C)c(=O)n2C)n1Cc1cccc(Br)c1	i	-1%	3%	-11%	0%	i
O=C(Cn1cc(SCc2ccccc2F)c2ccccc21)N1CCCCCC1	/	/	?	/	-30%	/
Cc1sc2ncnc(SCC(=O)c3ccc4c(c3)OCCO4)c2c1-c1ccccc1	i	1%	-38%	-2%	-12%	16µM*
